Test results as given in the supplement of paper PMC11732987, “Enantioselective OTUD7B fragment discovery through chemoproteomics screening and high-throughput optimisation” (Communications Chemistry, 2025).
Unmarked numbers belong to inactive results.

Columns and labels:
Assay in all cases: log2 ratio of Biotin-Ahx-Ub-VS probe labelling (fragment/DMSO); higher = less target engagement (more negative = stronger competition), active = hit call of the paper (q ≤ 0.05, log2 ratio ≤ -1)
Details in all cases: compound concentration: 200 uM; treatment time: 3 h
[1] = molecular target: T1, USP42 (UniProt Q9H9J4)
T1 sequence (whole entry): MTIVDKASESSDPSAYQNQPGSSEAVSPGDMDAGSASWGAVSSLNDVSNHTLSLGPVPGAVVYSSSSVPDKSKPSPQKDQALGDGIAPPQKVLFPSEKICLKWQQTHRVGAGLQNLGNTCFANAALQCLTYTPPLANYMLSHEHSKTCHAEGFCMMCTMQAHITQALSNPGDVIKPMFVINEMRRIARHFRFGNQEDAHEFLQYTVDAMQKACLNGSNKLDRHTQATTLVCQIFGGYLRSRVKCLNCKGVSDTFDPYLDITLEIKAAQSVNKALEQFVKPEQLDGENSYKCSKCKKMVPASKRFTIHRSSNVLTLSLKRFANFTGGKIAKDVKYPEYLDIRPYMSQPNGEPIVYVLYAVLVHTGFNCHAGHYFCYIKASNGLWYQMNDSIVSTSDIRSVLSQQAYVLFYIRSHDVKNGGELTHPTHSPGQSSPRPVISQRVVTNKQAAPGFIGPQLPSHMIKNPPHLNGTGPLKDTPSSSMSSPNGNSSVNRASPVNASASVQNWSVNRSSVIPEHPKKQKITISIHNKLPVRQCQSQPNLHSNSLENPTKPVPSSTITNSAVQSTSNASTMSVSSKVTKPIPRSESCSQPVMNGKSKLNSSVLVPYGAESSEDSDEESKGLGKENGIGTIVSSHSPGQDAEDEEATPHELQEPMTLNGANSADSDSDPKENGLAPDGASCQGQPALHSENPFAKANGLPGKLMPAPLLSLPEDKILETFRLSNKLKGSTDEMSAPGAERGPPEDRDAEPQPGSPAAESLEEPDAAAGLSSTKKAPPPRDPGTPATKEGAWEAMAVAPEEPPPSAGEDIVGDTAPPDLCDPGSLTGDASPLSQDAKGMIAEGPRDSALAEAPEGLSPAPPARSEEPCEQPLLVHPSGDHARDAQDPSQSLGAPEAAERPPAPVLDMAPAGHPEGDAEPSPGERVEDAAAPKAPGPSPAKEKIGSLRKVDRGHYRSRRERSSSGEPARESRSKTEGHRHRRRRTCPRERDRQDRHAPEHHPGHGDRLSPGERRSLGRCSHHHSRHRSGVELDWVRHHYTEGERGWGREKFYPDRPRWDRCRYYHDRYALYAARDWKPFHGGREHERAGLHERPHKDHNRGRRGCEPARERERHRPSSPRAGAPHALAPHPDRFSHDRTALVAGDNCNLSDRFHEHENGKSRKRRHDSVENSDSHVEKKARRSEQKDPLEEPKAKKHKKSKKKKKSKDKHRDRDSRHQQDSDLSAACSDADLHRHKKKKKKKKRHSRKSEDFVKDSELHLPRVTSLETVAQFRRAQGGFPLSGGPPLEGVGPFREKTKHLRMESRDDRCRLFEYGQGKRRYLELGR
Method in brief: (§1)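 Each value is an average log2 ratio of fragment to vehicle, tested by unpaired t-test. The underlying Spectronaut label-free quantities were global-median-normalised, and only proteins with ≥2 unique peptides were included. Triplicate HEK293T lysate samples (495 µg) were exposed to fragment at 200 µM or vehicle for 3 h, then to Biotin-Ahx-Ub-VS at 0.5 µM final for 1 h, before NeutrAvidin enrichment of labelled DUBs, LysC and trypsin digestion, and diaPASEF LC-MS/MS.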

[2] = molecular target: USP46 (UniProt P62068)
Method in brief: as §1

[3] = molecular target: T2, USP47 (UniProt Q96K76)
T2 sequence (whole entry): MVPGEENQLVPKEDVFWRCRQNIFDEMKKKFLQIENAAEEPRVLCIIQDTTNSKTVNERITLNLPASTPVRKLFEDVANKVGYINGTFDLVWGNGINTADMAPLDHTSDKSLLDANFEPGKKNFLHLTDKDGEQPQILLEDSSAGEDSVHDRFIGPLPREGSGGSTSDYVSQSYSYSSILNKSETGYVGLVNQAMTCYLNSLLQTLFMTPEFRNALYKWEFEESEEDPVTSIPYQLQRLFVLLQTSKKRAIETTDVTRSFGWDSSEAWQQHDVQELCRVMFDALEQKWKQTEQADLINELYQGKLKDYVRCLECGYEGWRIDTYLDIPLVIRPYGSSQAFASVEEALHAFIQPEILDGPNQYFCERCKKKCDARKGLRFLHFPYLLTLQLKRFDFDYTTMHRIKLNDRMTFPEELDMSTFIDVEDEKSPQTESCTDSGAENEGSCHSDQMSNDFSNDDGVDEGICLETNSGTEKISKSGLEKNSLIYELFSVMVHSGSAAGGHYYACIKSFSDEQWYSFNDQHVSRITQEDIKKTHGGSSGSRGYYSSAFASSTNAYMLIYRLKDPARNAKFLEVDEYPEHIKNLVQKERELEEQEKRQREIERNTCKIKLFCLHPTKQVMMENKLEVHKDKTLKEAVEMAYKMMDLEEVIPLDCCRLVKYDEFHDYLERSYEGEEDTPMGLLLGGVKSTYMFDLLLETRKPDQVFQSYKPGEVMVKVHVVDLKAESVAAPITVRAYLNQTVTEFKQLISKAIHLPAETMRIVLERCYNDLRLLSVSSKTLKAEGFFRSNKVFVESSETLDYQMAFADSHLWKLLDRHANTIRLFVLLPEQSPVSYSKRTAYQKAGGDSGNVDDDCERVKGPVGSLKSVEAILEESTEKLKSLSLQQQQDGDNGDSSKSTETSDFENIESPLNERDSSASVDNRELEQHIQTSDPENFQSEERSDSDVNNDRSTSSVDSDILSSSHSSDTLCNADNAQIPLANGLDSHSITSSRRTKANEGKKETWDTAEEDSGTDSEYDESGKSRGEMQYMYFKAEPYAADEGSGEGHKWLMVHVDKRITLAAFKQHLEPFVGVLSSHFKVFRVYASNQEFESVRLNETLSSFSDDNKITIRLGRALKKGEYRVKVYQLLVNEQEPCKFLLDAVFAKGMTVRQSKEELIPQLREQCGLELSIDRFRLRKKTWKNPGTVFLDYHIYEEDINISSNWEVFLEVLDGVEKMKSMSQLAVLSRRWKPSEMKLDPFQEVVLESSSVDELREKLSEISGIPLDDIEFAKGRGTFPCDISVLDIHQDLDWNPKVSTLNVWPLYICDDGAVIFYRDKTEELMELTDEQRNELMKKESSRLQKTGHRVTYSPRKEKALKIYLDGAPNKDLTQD
Method in brief: as §1

[4] = molecular target: T3, USP48 (UniProt Q86UV5)
T3 sequence (whole entry): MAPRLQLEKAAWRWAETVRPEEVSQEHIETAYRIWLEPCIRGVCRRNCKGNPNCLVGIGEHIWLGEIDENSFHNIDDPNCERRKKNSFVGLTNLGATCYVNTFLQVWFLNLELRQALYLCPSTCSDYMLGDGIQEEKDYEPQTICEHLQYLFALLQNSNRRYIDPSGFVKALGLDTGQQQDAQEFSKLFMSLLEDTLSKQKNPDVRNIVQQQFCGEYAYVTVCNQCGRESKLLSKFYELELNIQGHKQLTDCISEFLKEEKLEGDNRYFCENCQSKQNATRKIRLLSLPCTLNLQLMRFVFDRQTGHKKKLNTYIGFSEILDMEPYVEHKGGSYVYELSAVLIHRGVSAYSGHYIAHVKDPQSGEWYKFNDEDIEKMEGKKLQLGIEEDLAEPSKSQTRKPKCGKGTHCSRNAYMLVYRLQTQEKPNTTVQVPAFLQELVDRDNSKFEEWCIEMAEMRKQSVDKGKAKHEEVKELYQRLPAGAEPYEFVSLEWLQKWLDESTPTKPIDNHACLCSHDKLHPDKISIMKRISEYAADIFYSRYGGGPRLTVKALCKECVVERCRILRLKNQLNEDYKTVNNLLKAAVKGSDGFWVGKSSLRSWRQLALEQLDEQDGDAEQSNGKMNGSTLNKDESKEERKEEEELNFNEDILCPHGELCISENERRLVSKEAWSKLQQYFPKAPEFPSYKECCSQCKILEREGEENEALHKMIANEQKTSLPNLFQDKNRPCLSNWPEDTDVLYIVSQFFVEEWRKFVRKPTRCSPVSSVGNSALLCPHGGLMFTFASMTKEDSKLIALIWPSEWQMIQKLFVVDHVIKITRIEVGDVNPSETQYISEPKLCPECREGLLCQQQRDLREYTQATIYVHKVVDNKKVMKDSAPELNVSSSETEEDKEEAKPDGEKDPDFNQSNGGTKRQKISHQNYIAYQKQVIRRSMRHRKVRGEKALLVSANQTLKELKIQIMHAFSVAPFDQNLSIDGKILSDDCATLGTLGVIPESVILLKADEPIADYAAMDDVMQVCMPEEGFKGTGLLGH
Method in brief: as §1

[5] = molecular target: T4, USP5 (UniProt P45974)
T4 sequence (whole entry): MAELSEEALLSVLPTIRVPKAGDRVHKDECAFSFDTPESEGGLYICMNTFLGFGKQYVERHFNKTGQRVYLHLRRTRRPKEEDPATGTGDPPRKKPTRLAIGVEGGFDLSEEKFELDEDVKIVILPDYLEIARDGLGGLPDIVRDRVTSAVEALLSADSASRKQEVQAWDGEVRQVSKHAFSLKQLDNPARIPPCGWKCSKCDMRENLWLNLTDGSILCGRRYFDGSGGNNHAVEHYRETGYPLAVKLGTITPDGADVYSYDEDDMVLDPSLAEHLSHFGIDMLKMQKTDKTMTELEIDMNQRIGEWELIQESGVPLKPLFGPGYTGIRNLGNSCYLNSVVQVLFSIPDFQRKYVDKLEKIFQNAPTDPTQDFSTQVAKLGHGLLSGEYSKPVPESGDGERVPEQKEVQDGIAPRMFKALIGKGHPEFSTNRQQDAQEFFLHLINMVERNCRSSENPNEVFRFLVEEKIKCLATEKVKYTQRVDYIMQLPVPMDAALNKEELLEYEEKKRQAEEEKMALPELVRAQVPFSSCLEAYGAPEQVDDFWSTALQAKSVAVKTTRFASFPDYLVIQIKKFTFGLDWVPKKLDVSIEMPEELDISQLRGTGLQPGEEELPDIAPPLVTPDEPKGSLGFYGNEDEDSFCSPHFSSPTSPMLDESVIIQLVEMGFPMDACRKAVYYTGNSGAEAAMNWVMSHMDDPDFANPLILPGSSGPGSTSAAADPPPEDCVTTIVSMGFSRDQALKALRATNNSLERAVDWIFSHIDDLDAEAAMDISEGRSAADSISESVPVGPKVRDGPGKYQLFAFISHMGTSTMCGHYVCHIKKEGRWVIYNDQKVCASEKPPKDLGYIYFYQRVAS
Method in brief: as §1

[6] = molecular target: USP54 (UniProt Q70EL1)
Method in brief: as §1

[7] = molecular target: USP7 (UniProt Q93009)
Method in brief: as §1

[8] = molecular target: T5, USP8 (UniProt P40818)
T5 sequence (whole entry): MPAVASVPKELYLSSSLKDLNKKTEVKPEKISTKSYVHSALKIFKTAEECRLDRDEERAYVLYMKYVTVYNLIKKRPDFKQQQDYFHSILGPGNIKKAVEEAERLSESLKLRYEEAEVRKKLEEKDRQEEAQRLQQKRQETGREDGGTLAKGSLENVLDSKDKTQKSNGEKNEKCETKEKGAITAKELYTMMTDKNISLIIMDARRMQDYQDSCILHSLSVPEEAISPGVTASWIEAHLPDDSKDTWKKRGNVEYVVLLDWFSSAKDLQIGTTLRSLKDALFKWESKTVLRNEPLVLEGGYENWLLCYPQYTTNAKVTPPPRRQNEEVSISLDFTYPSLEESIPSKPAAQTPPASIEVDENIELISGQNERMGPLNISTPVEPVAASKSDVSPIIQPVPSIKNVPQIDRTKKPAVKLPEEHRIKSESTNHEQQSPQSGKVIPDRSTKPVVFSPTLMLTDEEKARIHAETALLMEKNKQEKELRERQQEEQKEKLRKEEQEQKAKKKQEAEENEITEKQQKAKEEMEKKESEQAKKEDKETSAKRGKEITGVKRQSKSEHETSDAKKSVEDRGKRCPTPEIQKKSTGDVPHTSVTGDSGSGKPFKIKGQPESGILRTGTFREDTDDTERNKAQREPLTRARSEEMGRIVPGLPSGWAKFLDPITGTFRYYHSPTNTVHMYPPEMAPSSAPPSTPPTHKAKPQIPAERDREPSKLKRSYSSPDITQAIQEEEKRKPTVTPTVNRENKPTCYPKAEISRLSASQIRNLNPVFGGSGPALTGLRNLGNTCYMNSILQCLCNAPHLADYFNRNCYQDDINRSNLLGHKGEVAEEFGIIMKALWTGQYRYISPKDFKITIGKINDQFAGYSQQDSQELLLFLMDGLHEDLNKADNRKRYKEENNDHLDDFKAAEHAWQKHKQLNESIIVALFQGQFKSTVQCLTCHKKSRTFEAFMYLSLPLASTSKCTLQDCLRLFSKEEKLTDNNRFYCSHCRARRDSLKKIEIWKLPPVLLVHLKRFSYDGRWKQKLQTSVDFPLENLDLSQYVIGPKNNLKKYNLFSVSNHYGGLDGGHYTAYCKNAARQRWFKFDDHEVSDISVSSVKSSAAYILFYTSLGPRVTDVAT
Method in brief: as §1

[9] = molecular target: USP9X (UniProt Q93008)
Method in brief: as §1

[10] = molecular target: UniProt O00487
Method in brief: as §1

Chain of USP9X (Q93008 whole entry): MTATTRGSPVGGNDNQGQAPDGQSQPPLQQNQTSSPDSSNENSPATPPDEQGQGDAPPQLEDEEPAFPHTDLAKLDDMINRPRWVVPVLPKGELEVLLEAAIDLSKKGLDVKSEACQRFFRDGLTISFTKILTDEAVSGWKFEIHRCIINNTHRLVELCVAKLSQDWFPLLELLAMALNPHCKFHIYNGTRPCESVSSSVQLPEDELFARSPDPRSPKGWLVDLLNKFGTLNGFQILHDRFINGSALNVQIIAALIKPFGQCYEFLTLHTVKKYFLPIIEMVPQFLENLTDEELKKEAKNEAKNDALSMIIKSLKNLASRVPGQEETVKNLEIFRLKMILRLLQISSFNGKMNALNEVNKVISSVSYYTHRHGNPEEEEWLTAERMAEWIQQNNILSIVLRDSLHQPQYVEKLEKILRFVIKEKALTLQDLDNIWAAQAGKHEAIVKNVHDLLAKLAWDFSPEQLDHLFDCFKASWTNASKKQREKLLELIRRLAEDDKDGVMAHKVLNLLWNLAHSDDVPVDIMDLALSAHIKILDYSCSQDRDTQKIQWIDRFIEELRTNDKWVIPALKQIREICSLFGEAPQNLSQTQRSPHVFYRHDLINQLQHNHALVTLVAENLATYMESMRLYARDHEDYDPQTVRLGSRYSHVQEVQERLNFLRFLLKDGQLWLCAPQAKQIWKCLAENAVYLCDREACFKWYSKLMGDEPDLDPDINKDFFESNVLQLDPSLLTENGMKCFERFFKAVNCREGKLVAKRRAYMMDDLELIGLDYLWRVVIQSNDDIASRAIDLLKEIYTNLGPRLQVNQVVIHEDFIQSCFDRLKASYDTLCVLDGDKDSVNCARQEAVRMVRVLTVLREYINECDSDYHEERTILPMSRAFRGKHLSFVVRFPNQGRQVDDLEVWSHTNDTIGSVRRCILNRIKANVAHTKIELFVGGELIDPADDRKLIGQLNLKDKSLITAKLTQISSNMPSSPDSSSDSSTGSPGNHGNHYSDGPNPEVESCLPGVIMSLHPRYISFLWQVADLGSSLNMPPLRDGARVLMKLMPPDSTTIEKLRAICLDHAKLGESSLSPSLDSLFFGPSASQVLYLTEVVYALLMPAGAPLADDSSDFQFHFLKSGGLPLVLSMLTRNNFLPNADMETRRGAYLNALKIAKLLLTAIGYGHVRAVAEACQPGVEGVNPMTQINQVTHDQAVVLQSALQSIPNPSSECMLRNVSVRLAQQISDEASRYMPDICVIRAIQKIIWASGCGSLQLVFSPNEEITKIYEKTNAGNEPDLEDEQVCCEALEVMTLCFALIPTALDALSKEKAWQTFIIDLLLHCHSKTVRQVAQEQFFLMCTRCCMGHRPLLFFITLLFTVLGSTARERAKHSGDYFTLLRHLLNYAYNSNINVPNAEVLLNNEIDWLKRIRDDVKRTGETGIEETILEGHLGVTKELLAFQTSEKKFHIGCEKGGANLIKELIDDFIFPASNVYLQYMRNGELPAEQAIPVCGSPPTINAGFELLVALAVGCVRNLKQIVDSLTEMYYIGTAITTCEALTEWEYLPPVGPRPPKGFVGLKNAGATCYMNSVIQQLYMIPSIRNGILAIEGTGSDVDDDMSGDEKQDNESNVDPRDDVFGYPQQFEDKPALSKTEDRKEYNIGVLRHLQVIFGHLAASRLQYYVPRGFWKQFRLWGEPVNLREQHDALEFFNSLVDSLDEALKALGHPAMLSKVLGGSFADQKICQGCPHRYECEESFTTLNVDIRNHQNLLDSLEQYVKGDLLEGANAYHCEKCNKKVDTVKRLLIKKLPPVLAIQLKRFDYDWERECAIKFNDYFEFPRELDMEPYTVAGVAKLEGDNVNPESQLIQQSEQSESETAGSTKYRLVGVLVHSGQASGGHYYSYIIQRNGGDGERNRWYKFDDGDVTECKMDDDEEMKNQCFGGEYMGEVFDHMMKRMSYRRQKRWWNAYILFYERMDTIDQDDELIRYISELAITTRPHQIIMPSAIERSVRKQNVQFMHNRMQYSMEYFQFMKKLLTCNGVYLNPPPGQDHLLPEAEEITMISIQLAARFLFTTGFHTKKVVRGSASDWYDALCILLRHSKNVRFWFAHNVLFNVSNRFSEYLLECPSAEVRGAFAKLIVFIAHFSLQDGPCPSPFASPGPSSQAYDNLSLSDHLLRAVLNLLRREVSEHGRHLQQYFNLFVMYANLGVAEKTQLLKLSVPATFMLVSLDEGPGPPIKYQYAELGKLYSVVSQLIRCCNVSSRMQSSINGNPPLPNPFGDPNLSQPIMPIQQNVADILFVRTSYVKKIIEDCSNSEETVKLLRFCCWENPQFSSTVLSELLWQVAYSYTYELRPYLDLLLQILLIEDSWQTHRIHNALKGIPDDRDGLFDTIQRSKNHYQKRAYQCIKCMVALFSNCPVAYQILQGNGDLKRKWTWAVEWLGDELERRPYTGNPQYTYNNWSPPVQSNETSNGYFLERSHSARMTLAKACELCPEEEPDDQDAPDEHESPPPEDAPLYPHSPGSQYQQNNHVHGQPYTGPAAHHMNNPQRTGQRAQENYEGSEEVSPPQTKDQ
Chain of USP54 (Q70EL1 whole entry): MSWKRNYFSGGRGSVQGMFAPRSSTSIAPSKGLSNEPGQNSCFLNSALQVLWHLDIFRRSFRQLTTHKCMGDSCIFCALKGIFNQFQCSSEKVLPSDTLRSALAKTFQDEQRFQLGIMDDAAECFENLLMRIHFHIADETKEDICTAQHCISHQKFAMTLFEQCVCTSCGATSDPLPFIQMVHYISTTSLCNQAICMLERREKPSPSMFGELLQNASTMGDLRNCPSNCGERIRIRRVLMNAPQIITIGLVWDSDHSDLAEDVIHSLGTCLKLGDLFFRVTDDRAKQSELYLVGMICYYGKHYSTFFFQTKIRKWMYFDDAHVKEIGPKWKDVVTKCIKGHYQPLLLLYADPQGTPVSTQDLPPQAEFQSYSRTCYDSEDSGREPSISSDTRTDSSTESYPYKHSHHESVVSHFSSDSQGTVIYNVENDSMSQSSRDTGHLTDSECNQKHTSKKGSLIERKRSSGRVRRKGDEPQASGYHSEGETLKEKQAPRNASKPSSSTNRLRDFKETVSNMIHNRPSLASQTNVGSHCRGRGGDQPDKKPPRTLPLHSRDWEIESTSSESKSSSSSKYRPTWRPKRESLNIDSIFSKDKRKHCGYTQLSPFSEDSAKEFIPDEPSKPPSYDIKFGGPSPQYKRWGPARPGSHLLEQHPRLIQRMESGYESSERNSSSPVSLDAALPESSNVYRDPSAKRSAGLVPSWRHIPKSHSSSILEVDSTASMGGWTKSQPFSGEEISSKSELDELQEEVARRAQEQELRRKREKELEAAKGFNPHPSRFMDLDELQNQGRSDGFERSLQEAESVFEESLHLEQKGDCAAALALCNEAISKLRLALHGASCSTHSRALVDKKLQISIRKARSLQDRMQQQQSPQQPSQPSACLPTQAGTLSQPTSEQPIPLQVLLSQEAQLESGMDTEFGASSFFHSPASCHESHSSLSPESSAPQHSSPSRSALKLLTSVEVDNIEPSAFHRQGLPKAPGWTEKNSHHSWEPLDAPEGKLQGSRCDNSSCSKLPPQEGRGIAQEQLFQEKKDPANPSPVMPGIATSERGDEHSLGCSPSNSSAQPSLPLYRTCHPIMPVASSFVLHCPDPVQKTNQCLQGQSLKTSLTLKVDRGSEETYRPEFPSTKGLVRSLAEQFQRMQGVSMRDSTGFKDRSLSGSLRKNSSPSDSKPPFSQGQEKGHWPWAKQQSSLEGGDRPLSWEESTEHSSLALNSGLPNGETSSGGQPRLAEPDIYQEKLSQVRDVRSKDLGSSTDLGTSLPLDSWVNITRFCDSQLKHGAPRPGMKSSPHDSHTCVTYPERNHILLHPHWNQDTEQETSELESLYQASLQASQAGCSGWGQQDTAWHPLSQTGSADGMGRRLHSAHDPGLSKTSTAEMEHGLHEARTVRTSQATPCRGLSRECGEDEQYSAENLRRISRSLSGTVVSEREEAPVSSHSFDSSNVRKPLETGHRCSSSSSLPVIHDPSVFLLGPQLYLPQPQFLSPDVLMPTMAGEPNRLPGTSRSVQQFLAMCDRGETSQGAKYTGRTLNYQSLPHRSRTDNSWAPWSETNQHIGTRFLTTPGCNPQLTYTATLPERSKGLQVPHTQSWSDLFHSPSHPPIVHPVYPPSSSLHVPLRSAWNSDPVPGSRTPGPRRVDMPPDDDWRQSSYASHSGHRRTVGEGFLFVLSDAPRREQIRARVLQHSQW
Chain of UniProt O00487 (O00487 whole entry): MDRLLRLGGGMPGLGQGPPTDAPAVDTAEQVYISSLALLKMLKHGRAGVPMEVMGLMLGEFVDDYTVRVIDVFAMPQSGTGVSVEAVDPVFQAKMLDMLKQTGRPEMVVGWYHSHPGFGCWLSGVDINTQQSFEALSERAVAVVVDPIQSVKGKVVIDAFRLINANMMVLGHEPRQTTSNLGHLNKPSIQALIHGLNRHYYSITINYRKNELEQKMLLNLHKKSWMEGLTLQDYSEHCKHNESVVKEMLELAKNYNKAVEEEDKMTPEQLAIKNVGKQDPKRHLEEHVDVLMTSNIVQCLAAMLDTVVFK
Chain of USP46 (P62068 whole entry): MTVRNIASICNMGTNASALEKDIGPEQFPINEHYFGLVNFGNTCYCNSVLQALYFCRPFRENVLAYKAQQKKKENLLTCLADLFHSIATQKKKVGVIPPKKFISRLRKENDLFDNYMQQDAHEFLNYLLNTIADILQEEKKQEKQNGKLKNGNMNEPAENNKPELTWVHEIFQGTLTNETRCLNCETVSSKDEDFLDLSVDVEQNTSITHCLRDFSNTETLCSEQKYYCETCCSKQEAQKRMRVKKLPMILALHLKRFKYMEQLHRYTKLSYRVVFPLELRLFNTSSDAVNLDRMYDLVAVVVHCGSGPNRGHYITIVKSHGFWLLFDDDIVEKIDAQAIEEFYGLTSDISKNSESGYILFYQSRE

## O=C(CCl)N1CCN(c2nc3ccccc3o2)CC1
[1]
  log2 ratio of Biotin-Ahx-Ub-VS probe labelling: 0.952
[2]
  log2 ratio of Biotin-Ahx-Ub-VS probe labelling: -0.372
[3]
  log2 ratio of Biotin-Ahx-Ub-VS probe labelling: -0.362
[4]
  log2 ratio of Biotin-Ahx-Ub-VS probe labelling: -0.829
[5]
  log2 ratio of Biotin-Ahx-Ub-VS probe labelling: -0.993
[6]
  log2 ratio of Biotin-Ahx-Ub-VS probe labelling: -0.173
[7]
  log2 ratio of Biotin-Ahx-Ub-VS probe labelling: -1.99 (active)
[8]
  log2 ratio of Biotin-Ahx-Ub-VS probe labelling: -0.223
[9]
  log2 ratio of Biotin-Ahx-Ub-VS probe labelling: -0.248
[10]
  log2 ratio of Biotin-Ahx-Ub-VS probe labelling: -0.0834
